An excerpt weighted towards active compounds, which were near 8.2% of everything screened.
ELG1 DNA repair: qHTS screen for small molecules that inhibit ELG1-dependent DNA repair in human embryonic kidney (HEK293T) cells expressing luciferase-tagged ELG1. HEK293T ELG1-luciferase reporter, luminescence, 16 h; DNA damage induced by 5-fluorouridine. Potency, µM (highest dose often 46.1 µM), without a hit: top-dose activity change, negative = inhibition, usual class: inhibitors. 2.3% of 330,000 active. AID 504467, 2011; note: % is set by controls: 0 for no effect and ±100 for the full control effect; nearly all actives have a fitted effect of over 55% in size
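DMSO vehicle served as the neutral condition. Each well held 2,000 cells given 5-fluorouridine plus compound; after 16 hr at 37 °C/5% CO2, ONE-Glo was added and luciferase measured 30 min later.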
SW480 rerep: A quantitative high throughput screen for small molecules that induce DNA re-replication in SW480 colon adenocarcinoma cells. Potency, µM (top dose mostly 46.1 µM), for inactives: at the highest dose re-replication activation, hits mostly activators. SW480 DNA re-replication, Hoechst DNA content imaging, 48 h. 1.8% of 340,000 active. AID 624297, 2012; note: % of control where 0% means no effect; nearly all actives have a fitted effect of over 55% in size
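Readout is total intensity of Hoechst-stained nuclei, excited at 405 nm and collected at 500-530 nm. Compound treatment lasted 48 hr at 37 C in 5% CO2 before staining.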
KB-V1 MDR tox: qHTS assay for MDR1-selective chemotherapeutics: Primary screen using the drug-selected MDR subline cells KB-V1; KB-V1 MDR cells viability, CellTiter-Glo, 72 h; Potency, µM (doses to about 46.1 µM), actives largely listed as cytotoxic; 3.4% of 400,000 active; note: % is set by controls: 0 for no effect and ±100 for the full control effect; nearly all actives have a fitted effect of over 60% in size
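KB-V1, DMEM (no phenol red) + 10% FBS; cpd pin-transferred, titration series; 72 h, 37 degrees C; CellTiter-Glo, luminescence. Data normalized, curve-fit.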
MCF10A rereplic: A quantitative high throughput screen for small molecules that induce DNA re-replication in MCF 10a normal breast cells; MCF 10A DNA re-replication, Hoechst nuclear intensity, 48 h; Potency, µM (series often up to 46.1 µM), without a hit: at the top dose activity, positive = re-replication, hits mostly activators; 2.9% of 350,000 active; AID 624296, 2012; note: % of control where 0% means no effect; nearly all actives have a fitted effect of over 50% in size
KB-3-1 tox: qHTS assay for MDR1-selective chemotherapeutics: Primary screen using the parental adenocarcinoma cell KB-3-1; KB-3-1 viability, CellTiter-Glo ATP luminescence, 72 h; Potency, µM (highest dose often 46.1 µM), hits mostly cytotoxic; AID 1347075, 2019; 1.4% of 400,000 active; note: % is set by controls: 0 for no effect and ±100 for the full control effect; nearly all actives have a fitted effect of over 60% in size
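Parental KB-3-1 adenocarcinoma cells in phenol-red-free DMEM with 10% FBS were pin-treated with compounds at several concentrations, incubated 72 h at 37 °C, and viability read by CellTiter-Glo luminescence; concentration-effect curves were fitted after normalization.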
Starred values were filed as active, the others as inactive; i = inactive; ? = inconclusive; . = no result shown; [ ] = another dose, or the depositor's remark. Calls come from the whole dose curve; as a rule, active = well fitted curve in the direction sought with a large enough effect; inconclusive = small, poorly fitted or top-dose-only effect, or another doubt; inactive = no such curve, though single readings can be large; an effect the other way counts as inactive or inconclusive. Potency is the fitted concentration of half-maximal effect.

SMILES	ELG1 DNA repair	SW480 rerep	KB-V1 MDR tox	MCF10A rereplic	KB-3-1 tox
O=C(C1CCCN(S(=O)(=O)c2ccc(Br)s2)C1)N1CCN(c2ccccc2)CC1 (stereo unspecified)	14.6µM*	-28.1%	i	?	i
CC1(C(=O)Nc2cccc(-n3cnnn3)c2)Cc2ccccc2C(=O)O1 (stereo unspecified)	?	12.0%	11.6µM*	-0.5%	i
Cc1ccc2nc(N/N=C/c3ccco3)cc(C)c2c1	?	?	?	16.4µM*	i
Cc1cccc(C(=O)N=c2c(C#N)cc3c(=O)n4cccc(C)c4nc3n2Cc2ccco2)c1	?	23.1µM*	i	18.4µM*	?
Cc1cccc(NC(=O)COc2cccc3c2CCN(C)C3=O)c1C	?	-2.7%	?	0.2%	i
O=C(CSc1nc2c([nH]c3ccccc32)c(=O)n1-c1ccc(F)cc1)N1CCc2ccccc21	.	.	i	.	i
NC(=O)COC(=O)c1ccccc1Nc1ccc(SC(F)F)cc1	15.1%	-4.3%	i	23.1µM*	i
c1ccc(-n2cnc3ccccc32)cc1	?	-5.5%	?	2.1%	i
COc1cc(NS(=O)(=O)c2cc3c(cc2C)n(C)c(=O)c(=O)n3C)cc(OC)c1	.	.	i	.	i
COc1cc(C(=O)OCC(=O)N2CCN(S(=O)(=O)c3ccc(C)cc3C)CC2)c([N+](=O)[O-])cc1OC	.	3.4%	9.2µM*	4.1%	i
CS(=O)(=O)N(CC(=O)Nc1ccc2c(c1)OCCO2)c1ccc2c(c1)OCO2	12.3%	-3.5%	i	11.2%	i
COc1ccc(S(=O)(=O)c2cn(C)c3cc(N4CCCCCC4)c(F)cc3c2=O)cc1	.	.	i	.	i
CN(C)c1ccc(CNC(=O)C2CCN(C(=O)c3ccc(-n4ccc5ccccc54)s3)CC2)cc1	.	.	i	.	i
COC(=O)c1c(NC(=O)C(C)C)sc2c1C(C(=O)OC)CC2 (stereo unspecified)	-24.6%	-3.5%	13µM*	-2.8%	?
Cn1c(=O)c2c(nc(CN3CCN(Cc4ccccc4)CC3)n2Cc2ccc(Cl)cc2)n(C)c1=O	20.6µM*	?	i	?	?
c1ccc(-c2ccc3c(c2)NCCN3)cc1	23.5%	?	i	8.7%	i
CCc1cc(=O)oc2c(C)c(OS(C)(=O)=O)ccc12	.	-2.8%	4.11µM*	-5.2%	i
c1ccc(Oc2ccccn2)cc1	.	-3.3%	i	-6.7%	i
COc1ccc(-c2oc3ccc(-c4ccc(OC)nc4)cc3c2-c2ccc(OC)cc2)cc1	.	?	i	6.51µM*	i
Cc1cc(C(=O)Nc2ccc(Nc3ccccc3)cc2)ccc1[N+](=O)[O-]	?	17.8%	?	?	?
Cc1[nH]c(=O)c(C(=O)/C=C/c2ccccc2F)c2c1CCCC2	14.6µM*	4.11µM*	6.51µM*	3.26µM*	6.51µM*
Cc1cc(Nc2ccc3c(c2)OCCO3)c2cccc(C)c2n1	-3.9%	-8.1%	23.1µM*	18.8%	?
COc1ccc(NS(=O)(=O)c2ccc(NC(=O)Cc3cccs3)cc2)cc1	-12.5%	9.5%	i	5.5%	i
Cc1ccc(NC(=O)CN2C(=O)c3ccccc3S2(=O)=O)cc1C	?	-4.4%	i	?	i
CC(C)COc1ccccc1C1CC(=O)Nc2cc3c(cc21)OCO3 (stereo unspecified)	.	.	?	.	6.51µM*
SMILES	ELG1 DNA repair	SW480 rerep	KB-V1 MDR tox	MCF10A rereplic	KB-3-1 tox
O=C(/C=C/c1ccccc1Cl)Nc1cccc([S+](=O)([O-])Nc2ccccc2F)c1	.	.	i	.	?
CCCCn1nc(NC(=O)c2cccs2)c2cc3ccccc3nc21	?	?	25.9µM*	?	?
O=S(=O)(Nc1ccc(-n2cnnn2)cc1)c1cccc(Cl)c1	14.4%	6.5%	i	11.6%	i
CC(C(=O)NCCc1ccc(Cl)cc1)n1c(=O)c2cccn2c2cccnc21 (stereo unspecified)	-3.7%	?	i	6.8%	i
CCOC(=O)N1CCN(c2nc(SC)nc3sc4c(c23)CC(C)(C)OC4)CC1	-17.2%	-4.1%	i	13.8%	i
N#Cc1c(NC(=O)COC(=O)c2ccc(O)cc2O)sc2c1CCC2	1.4%	9.6%	i	?	i
Cc1csc2sc(-c3ccnc(SCC(=O)NCc4ccccc4)n3)c(C)c12	-5.9%	18.4µM*	5.8µM*	?	?
COc1cc(-c2cc(NC(C)=O)c3ncc(-c4ccc(F)cc4)n3c2)cc(OC)c1OC	.	.	16.4µM*	.	i
CCN1CCN(c2nc(SC)nc3sc4c(c23)CC(C)(C)OC4)CC1	10.0%	-3.6%	8.2µM*	1.2%	i
CCOC(=O)c1sc(NC(=O)CSc2n[nH]c(-c3ccncc3)n2)c(C#N)c1C	18.4µM*	-3.0%	i	24.0%	?
CC(NC(=O)C1(S(=O)(=O)c2ccc(Cl)cc2)CC1)c1ccccc1 (stereo unspecified)	1.2%	145.8%	20.6µM*	19.9%	i
C(=N\Nc1nc2ccccc2[nH]1)/c1ccccc1	?	-1.5%	?	2.9%	i
CCN(c1ccccc1)S(=O)(=O)c1ccc(C(=O)Nc2nnc(-c3ccco3)o2)cc1	?	23.1µM*	i	7.6%	i
CCCNC(=O)N(C)C[C@H]1Oc2ncc(C#CCc3ccccc3)cc2C(=O)N([C@H](C)CO)C[C@H]1C	.	.	i	.	i
COC(=O)[C@H]1C[C@H](OC(=O)NCc2ccco2)[C@@]2(O)CN(S(=O)(=O)c3ccc(C)cc3)CC2[C@H]1C(=O)OC (stereo partly specified)	.	.	i	.	i
CCn1c(SCC(=O)OC)nc2cc(S(=O)(=O)N3CCOCC3)ccc21	10.0%	?	i	-6.2%	i
CC(=O)c1cn(CCOc2cc(C)ccc2C)c2ccccc12	10.9%	3.8%	2.06µM*	-3.5%	?
Cc1ccc(C)c(C2NC(=O)c3ccccc3N2)c1 (stereo unspecified)	-11.5%	7.31µM*	i	2.31µM*	?
CN1CCN(C2CN(Cc3ccc(F)cc3)S(=O)(=O)C2)CC1 (stereo unspecified)	.	.	i	.	i
O=S(=O)(c1ccc(Br)cc1)c1cnc2ccccc2n1	?	18.4µM*	i	?	i
COc1ccccc1/C=C1\SC(=S)N(CCC(=O)Nc2cccc(O)c2)C1=O	?	-23.5%	i	10.3µM*	i
